# Assay results as given in paper PMC5540273 (PLoS ONE, 2017).
# Experiments:
# Conditions in all cases: concentration: 1 μM,replicates: in singlicate; n = 1
# CLK2 = tested on: CLK2
# CLK3 = tested on: CLK3
# CLK4 = tested on: CLK4
# CSF1R-autoinhibited = tested on: CSF1R-autoinhibited
# CSF1R = tested on: CSF1R
# CSK = tested on: CSK
# CSNK1A1L = tested on: CSNK1A1L
# CSNK1A1 = tested on: CSNK1A1
# CSNK1D = tested on: CSNK1D
# CSNK1E = tested on: CSNK1E
# 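Also: KINOMEscan kinase panel screen.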
SMILES,%Inh (CLK2),%Inh (CLK3),%Inh (CLK4),%Inh (CSF1R-autoinhibited),%Inh (CSF1R),%Inh (CSK),%Inh (CSNK1A1L),%Inh (CSNK1A1),%Inh (CSNK1D),%Inh (CSNK1E)
C[C@H]1Oc2cc(cnc2N)-c2c(nn(C)c2C#N)CN(C)C(=O)c2ccc(F)cc21,4%,0%,22%,0%,15%,0%,20%,0%,35%,0%
CC(C)N1C(=O)Cc2cc(Nc3ncc(C(F)(F)F)c(NCc4cccc(S(C)(=O)=O)c4)n3)ccc21,34%,0%,38%,0%,8%,14%,2%,0%,0%,0%
CNC(=O)c1ccccc1Sc1ccc2c(/C=C/c3ccccn3)n[nH]c2c1,,0%,0%,86%,99.9%,3%,10%,23%,10%,0%
Cc1ccc(-n2nc(C(C)(C)C)cc2NC(=O)Nc2ccc(OCCN3CCOCC3)c3ccccc23)cc1 [GW839464],9%,5%,0%,,,3%,7%,0%,1%,10%
Cl.Cl.NC[C@H](Cc1ccc(C(F)(F)F)cc1)NC(=O)c1cc(Br)c(-c2ccnc3[nH]ccc23)s1 [GSK1487252],39%,22%,57%,3%,0%,0%,16%,27%,55%,54%
CCn1c(-c2nonc2N)nc2c(C#CC(C)(C)O)nc(OCCN)cc21.Cl.Cl [GSK902056],7%,27%,20%,0%,11%,0%,18%,0%,0%,41%
Nc1nc(Nc2ccccc2)cc(-c2ccc3c(N)n[nH]c3c2)n1 [GSK2225749],40%,0%,80%,0%,0%,0%,10%,21%,15%,0%
CCN(CC)CCOc1ccc(Nc2ncc3cc(-c4c(Cl)cccc4Cl)c(=O)n(C)c3n2)cc1 [SB-601273],10%,0%,0%,100%,99.9%,98.4%,3%,13%,39%,60%
O=C(NCCNc1ccnc(NCc2ccc(F)cc2)n1)c1cc2ccccc2s1 [GSK1379944],0%,19%,22%,0%,9%,68%,25%,0%,72%,26%
NC(=O)c1cc(-c2ccccc2)cc2c(C3CCNCC3)c[nH]c12 [GSK301362],3%,14%,25%,0%,53%,0%,20%,0%,50%,72%
Cc1occc1-c1nc(N)c(OC[C@@H](N)Cc2c[nH]c3ccccc23)cc1-c1cc2c(C)n[nH]c2cn1 [GSK1660450],97.5%,80%,97.6%,0%,18%,0%,71%,,96.6%,99.7%
CC(C)Nc1cc(-c2ccc3c(N)n[nH]c3c2)nc(N)n1 [GSK2221681],44%,23%,63%,0%,4%,0%,5%,18%,34%,22%
Cc1n[nH]c2ccc(-c3cc(OC[C@@H](N)Cc4ccccc4)cnc3-c3ccoc3)cc12.O=C(O)C(F)(F)F.O=C(O)C(F)(F)F [GSK507358],54%,23%,60%,0%,17%,0%,94.4%,,98%,99.9%
CN(C)CC(O)COc1ccc(Nc2nccc(-c3cnn4nc(N5CCOCC5)ccc34)n2)cc1 (centres unmarked) [GW767488],96.6%,11%,88%,15%,32%,24%,15%,92.2%,41%,29%
Cl.Oc1cc(-c2nc(-c3ccccc3)[nH]c2-c2ccncc2)ccc1Cl [SB-386023],0%,24%,11%,0%,2%,1%,25%,41%,71%,77%
Cc1ccc2c(-c3ccncc3)c(-c3ccc(F)cc3)nn2c1.Cl [GW461484],0%,0%,0%,8%,0%,0%,39%,,96.9%,99.5%
Cl.Cl.Nc1nc(-c2ccc3c(N)n[nH]c3c2)cc(N2CCCC(NC(=O)c3ccccc3)C2)n1 (centres unmarked) [GSK2286775],15%,14%,0%,0%,15%,5%,4%,0%,0%,24%
C[C@@H](Oc1cc(-c2cnn(C3CCNCC3)c2)cnc1N)c1c(Cl)ccc(F)c1Cl,9%,1%,0%,82%,93.8%,24%,0%,38%,14%,6%
Cc1cc2cn[nH]c2cc1-c1cccc2c(N)c(C(N)=O)nnc12,11%,15%,0%,0%,6%,98.3%,35%,34%,22%,30%
COc1ccc(C[C@@H](CN)NC(=O)c2cc(Br)c(-c3ccnc4[nH]ccc34)s2)cc1.Cl.Cl [GSK1389063],91.4%,77%,95.2%,0%,56%,0%,81%,88%,90%,95.9%
C=CC(=O)Nc1cc2c(Nc3ccc(F)c(Cl)c3)ncnc2cc1OCCCN1CCOCC1 [GW781483],0%,0%,4%,35%,13%,5%,22%,0%,0%,26%
CCN(CC)CCCCNc1ncc2cc(-c3c(Cl)cccc3Cl)c(NC(=O)NC(C)(C)C)nc2n1,0%,0%,0%,85%,99.2%,90.5%,0%,30%,14%,61%
C[C@@H]1CCN(C(=O)CC#N)C[C@@H]1N(C)c1ncnc2[nH]ccc12,4%,0%,0%,0%,3%,0%,0%,21%,,0%
Cc1cc(C(=O)Nc2ccc(Oc3ccc4nc(NC(=O)C5CC5)cn4n3)cc2)nn1-c1ccccc1,1%,0%,0%,0%,100%,15%,0%,43%,0%,1%
CN(C)CCOc1ccc(-c2cc(-c3c[nH]nc3-c3ccccn3)ccn2)cc1 [GW835314],0%,5%,18%,0%,6%,88%,3%,11%,25%,31%
O=C(NCCCN1CCOC1=O)c1cnc(NCc2cc(Cl)ccc2Cl)nc1NC1CCCC1,1%,0%,4%,12%,32%,12%,5%,34%,12%,76%
Cl.Cl.NC[C@H](CC1CCCCC1)NC(=O)c1cc(Br)c(-c2ccnc3[nH]ccc23)s1 [GSK1581427],71%,57%,69%,0%,48%,0%,42%,53%,86%,85%
